According to PubChem BioAssay (NCATS):
Values joined by “and” are separate entries in the source; they are usually repeats but may differ in a detail not shown here. Equal entries are not always repeated. Inconclusive results are not listed. Active and inactive are the calls of the source. Calls follow the shape of the full dose curve.

Legend:
[1] = Primary qHTS for inhibitors of SARS-S pseudo-typed particle cell entry (AID 1479145); conditions: outcome: dose series up to 57.1 µM unless noted; also: nearly all actives have a fitted effect of over 45% in size; as to activity change, negative = inhibition: % is scaled to controls: 0 for no effect and ±100 for the full control effect
[2] = Primary qHTS for Huh7 cytotoxicity: counterscreen for inhibitors of MERS-S pseudotyped particle cell entry (AID 1479147); conditions: outcome: dose series up to 57.1 µM unless noted
[3] = Primary qHTS for inhibitors of MERS-S pseudo-typed particle cell entry (AID 1479149); conditions: outcome: dose series up to 57.1 µM unless noted; also: nearly all actives have a fitted effect of over 60% in size; as to activity change, negative = inhibition: % is scaled to controls: 0 for no effect and ±100 for the full control effect
[4] = Primary qHTS for Vero E6 cytotoxicity: counterscreen for inhibitors of SARS-S pseudo-typed particle cell entry (AID 1479150); conditions: outcome: dose series up to 57.1 µM unless noted
[5] = Cytotoxicity counterscreen for inhibitors of SARS-CoV-2 cell entry (AID 1645845); conditions: outcome: dose series up to 57.1 µM unless noted; also: nearly all actives have a fitted effect of over 50% in size
How it was run: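 ATP-content luminescence (ATPLite 1step, 15 min RT) read after 48 h compound exposure of Expi293F cells stably expressing human ACE2; normalized to cells-only wells and media-only wells.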

[6] = Primary qHTS to identify inhibitors of SARS-CoV-2 cell entry (AID 1645846); conditions: SARS-CoV-2 pseudovirus cell entry assay, luminescence; activity change, negative = inhibition: at 57.1 µM (top of the series) unless noted; also: nearly all actives have a fitted effect of over 45% in size
How it was run: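 Inhibition of spike-mediated entry was scored in human ACE2-transfected Expi293F cells. Particles were MLV-pseudotyped with Wuhan-Hu-1 S carrying a 19-aa C-terminal deletion; signal was luciferase after two days, scaled between spike PP and fusion-protein-free PP.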

CCN(CC)CCOC(=O)c1cccnc1
inactive: Potency [1] | Potency [2] | Potency [3] | Potency [4] | Potency [5]
-32.2%: activity change, negative = inhibition [6]

CCC(C(=O)NC(N)=O)c1ccccc1 (configuration not stated)
-16.3%: activity change, negative = inhibition [6]
inactive: Potency [1] | Potency [2] | Potency [3] | Potency [4] | Potency [5]

CCOc1ccc(Cc2cc([C@@H]3O[C@H](CO)[C@@H](O)[C@H](O)[C@H]3O)ccc2Cl)cc1
0.66%: activity change, negative = inhibition [6]
inactive: Potency [1] | Potency [2] | Potency [3] | Potency [4] | Potency [5]

O=C(CCc1ccc(O)cc1)c1c(O)cc(O)cc1O[C@@H]1O[C@H](CO)[C@@H](O)[C@H](O)[C@H]1O
inactive: Potency [1] | Potency [2] | Potency [3] | Potency [4] | Potency [5]
0.14% and -17.3%: activity change, negative = inhibition [6]

CN(C(=O)CO)c1c(I)c(C(=O)NCC(O)CO)c(I)c(C(=O)NCC(O)CO)c1I (configuration not stated)
-14.3%: activity change, negative = inhibition [6]
inactive: Potency [1] | Potency [2] | Potency [3] | Potency [4] | Potency [5]

[2H]C([2H])([2H])C(O)(CCO[C@@H](C)[C@H]1CC[C@H]2/C(=C/C=C3\C[C@@H](O)C[C@H](O)C3=C)CCC[C@]12C)C([2H])([2H])[2H]
-6.57%: activity change, negative = inhibition [6]
inactive: Potency [1] | Potency [2] | Potency [3] | Potency [4] | Potency [5]

OCC(O)COc1ccc(Cl)cc1 (configuration not stated)
-23.5% [at 171 µM]: activity change, negative = inhibition [6]
inactive: Potency [1] | Potency [2] | Potency [3] | Potency [4] | Potency [5]

CO/N=C(/C(=O)N[C@@H]1C(=O)N2C(C(=O)O)=CCS[C@H]12)c1csc(N)n1
-20.9%: activity change, negative = inhibition [6]
inactive: Potency [1] | Potency [2] | Potency [3] | Potency [4] | Potency [5]

CCC=CCC=CCC=CCCCCCCCC(=O)O
inactive: Potency [1] | Potency [2] | Potency [3] | Potency [4] | Potency [5] | Potency [6]

O=C(O)c1ccc(NC(=O)[C@H](Cc2ccc(O)cc2)NC(=O)c2ccccc2)cc1
inactive: Potency [1] | Potency [2] | Potency [3] | Potency [4] | Potency [5]
-10.6%: activity change, negative = inhibition [6]

C[C@H]1CN(C[C@H](Cc2ccccc2)C(=O)NCC(=O)O)CC[C@@]1(C)c1cccc(O)c1
-6.59% and -17.3%: activity change, negative = inhibition [6]
inactive: Potency [1] | Potency [2] | Potency [3] | Potency [4] | Potency [5]

O=P(O)(O)C(O)(Cc1cnc2ccccn12)P(=O)(O)O
inactive: outcome [1] inactive [at 0.573 µM] | outcome [2] inactive [at 0.573 µM] | activity change, negative = inhibition [3] -0.315% [at 0.573 µM] | outcome [4] inactive [at 0.573 µM] | outcome [5] inactive [at 0.702 µM] | outcome [6] inactive [at 0.702 µM]

CCCC1C(=O)N2C(N(C)C)=Nc3ccc(C)cc3N2C1=O (configuration not stated)
inactive: Potency [1] | Potency [2] | Potency [3] | Potency [4] | Potency [5]
2.29% [at 114 µM]: activity change, negative = inhibition [6]

CCOC(=O)[C@H](CCc1ccccc1)N[C@H](C)C(=O)N1C2CCCCC2C[C@H]1C(=O)O (some centres not stated)
inactive: Potency [1] | Potency [2] | Potency [3] | Potency [4] | Potency [5]
-29.8%: activity change, negative = inhibition [6]

Cc1cc(=O)c(C(=O)N[C@@H](C(=O)N[C@@H]2C(=O)N3C(C(=O)O)=C(CSc4nnnn4C)CS[C@H]23)c2ccc(O)cc2)c[nH]1
inactive: Potency [1] | Potency [2] | Potency [3] | Potency [4] | Potency [5]
-20.7%: activity change, negative = inhibition [6]

Cc1ccc(/C=C2\C(=O)C3(C)CCC2C3(C)C)cc1 (configuration not stated)
inactive: Potency [1] | Potency [2] | Potency [3] | Potency [4] | Potency [5] | Potency [6]

CCCC(=O)O[C@]1(C(=O)COC(C)=O)CC[C@H]2C3C[C@H](F)C4=CC(=O)C=C[C@]4(C)[C@@]3(F)[C@@H](O)C[C@@]21C (some centres not stated)
inactive: Potency [1] | Potency [2] | Potency [3] | Potency [4] | Potency [5]
-5.47%: activity change, negative = inhibition [6]

NCCCC[C@H](NC(=O)[C@@H]1CCCN1C(=O)[C@@H]1CSSC[C@H](N)C(=O)N[C@@H](Cc2ccc(O)cc2)C(=O)N[C@@H](Cc2ccccc2)C(=O)N[C@@H](CCC(N)=O)C(=O)N[C@@H](CC(N)=O)C(=O)N1)C(=O)NCC(N)=O
-25.1%: activity change, negative = inhibition [6]
inactive: Potency [1] | Potency [2] | Potency [3] | Potency [4] | Potency [5]

O=C(O)[C@@H]1CCCN1
inactive: Potency [1] | Potency [2] | Potency [3] | Potency [4] | Potency [5] | Potency [6]

O=S(=O)(O)Oc1ccc(C(c2ccc(OS(=O)(=O)O)cc2)c2ccccn2)cc1
inactive: Potency [1] | Potency [2] | Potency [3] | Potency [4] | Potency [5] | Potency [6]

CCCCC(CC)COC(=O)c1ccc(Nc2nc(Nc3ccc(C(=O)OCC(CC)CCCC)cc3)nc(Nc3ccc(C(=O)OCC(CC)CCCC)cc3)n2)cc1 (configuration not stated)
-28%: activity change, negative = inhibition [6]
inactive: Potency [1] | Potency [2] | Potency [3] | Potency [4] | Potency [5]

CC(=O)OC1CCC2(C)C(=CCC3C2CCC2(C)C(c4cccnc4)=CCC32)C1 (configuration not stated)
-20%: activity change, negative = inhibition [6]
inactive: Potency [1] | Potency [2] | Potency [3] | Potency [4] | Potency [5]
